Rab9 prom act – activators of Rab9 promoter | Huh7 Rab9 promoter-luciferase reporter, luminescence, 24 h | Potency, µM (top dose mostly 9.22 µM), without a hit: top-dose activation, negative = inhibition, usual class: activators | hit rate 2.8% among 320,000 | AID 485297; further: % of control where 0% means no effect; nearly all actives have a fitted effect of over 60% in size
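Luminescence read-out: Huh7 cells stably expressing Rab9-luciferase, treated 24 h with compound at 37 °C, then lysed with luciferase reagent for 10 min at ambient before reading.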
SMN2 splice up – enhancers of SMN2 splice variant expression | HEK293 SMN2-luciferase splicing reporter, luminescence, 30-36 h | Potency, µM (highest dose often 46.1 µM), without a hit: at the top dose activity change, positive = activation, most hits filed as activators | hit rate 2.8% among 210,000; further: % of control where 0% means no effect; nearly all actives have a fitted effect of over 55% in size
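HEK293 cells carry an SMN2 minigene-luciferase reporter in which exon 7 inclusion puts luciferase in frame. Cells were seeded at 2000 cells/well, attached for 10-12 hours, then exposed to compounds for 30-36 hours at 37C before ONE-Glo luminescence.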
NPC1 promoter act – activators of NPC1 promoter. Huh7 NPC1 promoter luciferase reporter, 24 h. Potency, µM (doses to about 9.22 µM), without a hit: at the highest dose activation, most hits filed as activators. hit rate 2.4% among 320,000. AID 485313; further: % of control where 0% means no effect; nearly all actives have a fitted effect of over 60% in size
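In 1536-well qHTS, Huh7 cells harboring an NPC1 promoter–luciferase construct received compound for 24 h; activation was quantified by luminescence following luciferase reagent addition.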
FLuc counter – counter-screen for miR-21 project: firefly luciferase inhibitors or activators. P08659. purified FLuc, Km substrates, luminescence inhibition. Potency, µM (top dose mostly 57.5 µM), without a hit: at the highest dose activity change, negative = inhibition, usual class: inhibitors. hit rate 6.9% among 360,000. AID 588342;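 further: plate controls were vehicle for no effect and reference inhibitor for full effect; nearly all actives have a fitted effect of over 55% in size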
Target sequence (P08659 whole entry, looked up): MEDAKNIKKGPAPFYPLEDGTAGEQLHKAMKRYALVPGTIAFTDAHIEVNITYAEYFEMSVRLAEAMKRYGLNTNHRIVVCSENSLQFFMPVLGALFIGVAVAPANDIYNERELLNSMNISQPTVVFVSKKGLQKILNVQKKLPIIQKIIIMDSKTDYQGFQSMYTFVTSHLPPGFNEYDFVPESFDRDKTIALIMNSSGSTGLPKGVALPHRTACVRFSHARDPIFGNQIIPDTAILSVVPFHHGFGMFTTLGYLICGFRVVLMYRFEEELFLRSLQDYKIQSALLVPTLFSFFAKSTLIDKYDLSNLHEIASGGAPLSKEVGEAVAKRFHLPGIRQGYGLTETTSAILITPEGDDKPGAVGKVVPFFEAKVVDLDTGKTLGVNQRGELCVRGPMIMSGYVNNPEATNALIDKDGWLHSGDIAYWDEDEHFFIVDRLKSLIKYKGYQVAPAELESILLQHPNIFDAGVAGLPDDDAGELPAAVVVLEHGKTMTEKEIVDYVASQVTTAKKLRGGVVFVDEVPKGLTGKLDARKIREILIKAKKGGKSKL
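Purified P. pyralis luciferase (10nM final) with 10uM D-luciferin and 10uM ATP (Km levels) in 50mM Tris acetate pH 7.5, 10mM Mg acetate, 0.01% Tween-20, 0.05% BSA; qHTS 6-point titration, ~60 µM downward; luminescence read.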
ELG1 genotoxic – induces genotoxicity in HEK293T cells with luciferase-tagged ELG1 | Potency, µM (highest dose often 46 µM), for the others: top-dose activity change, positive = activation, usual class: activators | hit rate 1.3% among 330,000 | AID 504466 | HEK293T ELG1-luciferase reporter, luminescence, 16 h; further: % of control where 0% means no effect; nearly all actives have a fitted effect of over 60% in size
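ELG1-luciferase HEK293T cells, 2,000/well; compound pinned in; 16 hr, 37 °C, 5% CO2; ONE-Glo, 30 min RT; luminescence on CCD imager.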
* marks the source's active call; other numbers are inactive results; ? = inconclusive; . = not tested or not shown; [ ] = dose if it differs, or a comment. This is a sample that favours compounds with a hit; in the whole collection about 7.5% have one here. The call rests on the fitted dose curve; in most records, active means well fitted curve in the direction sought with a large enough effect; inconclusive means small, poorly fitted or top-dose-only effect, or another doubt; inactive means no such curve, though single readings can be large; an effect the other way counts as inactive or inconclusive. Potency means the concentration at half of the fitted maximal effect.

SMILES	Rab9 prom act	SMN2 splice up	NPC1 promoter act	FLuc counter	ELG1 genotoxic
CS(=O)(=O)N1CCc2cc(C(=O)Nc3cccc(F)c3)ccc21	.	11.2µM*	.	?	.
CCOC(=O)c1ccc(-c2ccc(/C=N/NC(=O)c3cncc(Br)c3)o2)cc1	0.708µM*	.	1.26µM*	1.7%	?
CCOc1ccc(-n2nc(CO)c(C(=O)NCc3ccc(Cl)cc3)n2)cc1	.	-7.0%	.	-6.7%	.
Cn1c(SCC(=O)c2ccccc2)nnc1-c1cnccn1	3.16µM*	23.8%	?	?	?
COc1ccc(F)cc1S(=O)(=O)n1cc(C)nc1-c1ccccc1	0.6%	3.55µM*	0.7%	-1.5%	-0.1%
O=C(c1ccc2ncsc2c1)N1CCN(c2cccc(C(F)(F)F)c2)CC1	-5.2%	.	-17.4%	?	2.7%
O=C(N/N=C/c1ccco1)c1cc(-c2cccc(Br)c2)nc2ccccc12	-0.3%	-46.1%	-0.2%	4.78µM*	-0.7%
O=C(OCC(=O)N1CCCC1)c1ccccc1OCc1ccccc1	9.8%	12.6µM*	0.0%	16.9µM*	?
Cc1nnc(NC(=O)c2ccc(-c3ccc(Cl)cc3)o2)s1	8.3%	.	0.4%	-13.9%	4.0%
O=C(N/N=C/c1cccc(O)c1)c1cc(-c2ccccc2)nc2ccccc12	0.1%	.	-0.3%	10.7µM*	-3.7%
O=C(Nc1ccccc1OCc1cc(=O)n2ccccc2n1)c1cccc(Br)c1	.	.	.	-3.2%	.
C(#CC1CCCC1)c1ccc2c(c1)COc1c3ccccc3nn1-2	1µM*	.	0.891µM*	3.01µM*	?
O=C(O)CCCNC(=O)CCCNC(=O)C(c1ccccc1)c1ccccc1	-0.6%	-2.4%	-1.0%	-0.8%	-3.1%
CC(=O)N1CCc2c(sc3c2c(=O)n(Cc2ccccc2)c(=O)n3Cc2ccccc2Cl)C1	.	0.1%	.	1.0%	.
O=C(Nc1nccs1)c1ccc(-c2ccc([N+](=O)[O-])cc2)o1	1.41µM*	12.6µM*	1.78µM*	6.01µM*	?
COc1ccc(NC(=O)c2cccs2)cc1	?	17.8µM*	?	15.1µM*	?
COc1ccc(-c2nc3ccccc3c(=O)n2O)cc1	5.8%	.	-4.0%	2.4%	-0.3%
CC(C)c1ccc(/C=N/NC(=O)CC(=O)NC2CCCCC2)cc1	-3.4%	.	-1.3%	-17.4%	5.6%
CCn1c(-c2ccco2)nc2ccccc21	18.2%	9.3%	22.5%	19µM*	28.4%
CC1CCN(S(=O)(=O)CCNC(=O)c2ccccc2)CC1	2.6%	.	-2.9%	5.0%	-1.1%
Cc1ccc(-c2nnc(N)o2)cc1	-1.4%	14.6%	-0.2%	?	8.9%
O=C(Nc1cccc(Cl)c1)N1N=CCC1c1ccccc1 (stereo not drawn)	-1.0%	.	0.9%	-2.8%	-2.6%
COc1ccccc1NC(=O)CCCOc1cc(=O)n(C)c2ccccc12	.	?	.	2.2%	.
COc1ccc(-c2nc(N/N=C(\C)c3ccc(O)cc3)c3ccccc3n2)cc1	3.6%	.	-3.2%	1.69µM*	-9.2%
O=C(O)c1ccc(N/N=C/c2ccc(-c3ccccc3Cl)o2)cc1	?	.	?	0.675µM*	1.83µM*
SMILES	Rab9 prom act	SMN2 splice up	NPC1 promoter act	FLuc counter	ELG1 genotoxic
Oc1cccc2ccc(SSc3ccc4cccc(O)c4n3)nc12	.	-9.7%[9.22 µM]	.	.	.
Cc1[nH]n(-c2ccccc2)c(=O)c1/C=N/NC(=O)c1cccc(F)c1	-38.9%	.	-32.3%	9.53µM*	?
O=C(Nc1ccc2oc(-c3ccccc3F)nc2c1)c1ccccc1Cl	.	14.1µM*	.	3.38µM*	.
COc1cccc2oc3cc(C#CC4(O)CCCCC4)ccc3c(=O)c12	0.355µM*	.	0.355µM*	0.601µM*	0.411µM*
FC(F)(F)c1nc2nc(Cl)c(Cl)nc2n1CCCN1CCOCC1	.	-12.1%[9.22 µM]	.	.	.
CC(=O)Nc1nc(-c2ccc3ccccc3c2)cs1	1.12µM*	.	0.631µM*	1.35µM*	?
Cc1occc1-c1nnc(SC(C)C(=O)Nc2ccccc2F)o1 (stereo not drawn)	2.82µM*	.	?	1.8%	?
CC(=O)NCCc1nc2cc(NC(=O)c3cccs3)ccc2n1C	4.47µM*	.	?	?	-12.8%
COc1c(O)c(O)c2oc(-c3ccccc3)cc(=O)c2c1OC	-1.2%	.	15.6%	?	3.5%
COc1cc(OC)c(/C=N/NC(=O)c2ccc(Cn3nc([N+](=O)[O-])cc3C)cc2)c(OC)c1	-0.5%	.	1.6%	-0.2%	-0.4%
